Rows were chosen to be rich in hits. Some 9.4% of all compounds tested hit in one or more screens of this group.
Pf growth 48h: P. falciparum growth inhibition at 48 hours (one generation); 310,000 compounds, 5.9% hits; Potency, µM (highest dose often 28.7 µM), for inactives: at the highest dose activity change, negative = inhibition, most hits filed as inhibitors; P. falciparum luciferase growth in erythrocytes, 48 h; AID 504832; also: potency is read from the fitted curve at half-maximal effect; % is scaled to controls: 0 for no effect and ±100 for the full control effect
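Growth was read as firefly luciferase luminescence after a 48 h, 37 C, 5% CO2 exposure of compounds to reporter-bearing P. falciparum cultures (0.1% parasitemia, 2% hematocrit final) in Albumax-supplemented RPMI 1640.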
AMA1 RON2 block: AMA1-RON2 (P. falciparum) interaction inhibition. AlphaScreen AMA1-biotinylated RON2 peptide binding. Potency, µM (highest dose often 58.2 µM), without a hit: at the top dose activity change, negative = inhibition, most hits filed as inhibitors. 360,000 compounds, 0.2% hits. AID 720542;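 also: potency is read from the fitted curve at half-maximal effect; 0% = vehicle wells and -100% = peptide control; nearly all actives have a fitted effect of over 45% in size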
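AMA1 (3D7) with his tag at 25 nM final met compounds first, then biotinylated RON2 peptide at 25 nM; detection used donor plus acceptor beads, 10 µg/mL apiece, read by AlphaScreen after 30 min at room temperature.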
Pf growth 96h: P. falciparum growth inhibition at 96 hour, primary screen for plastid delayed-death inhibitors; Potency, µM (highest dose often 28.7 µM), for inactives: top-dose activity change, negative = inhibition, most hits filed as inhibitors; AID 504834; 320,000 compounds, 6.9% hits; P. falciparum luciferase reporter growth, 96 h; also: potency is read from the fitted curve at half-maximal effect; % is scaled to controls: 0 for no effect and ±100 for the full control effect
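Luminescence readout: decreased luciferase signal marks inhibited growth of reporter-expressing P. falciparum in infected red cells (2% hematocrit, 0.05% parasitemia final), exposed to compound two generations (96 h, 37 C, 5% CO2).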
SARS PLpro yeast-1: SARS-CoV PLP inhibition in yeast | S. cerevisiae expressing SARS-CoV PLpro, growth rescue | Potency, µM (doses to about 32.9 µM), inactives show top-dose activity, positive = growth rescue, most hits filed as activators | 330,000 compounds, 0.19% hits | AID 485353; calls by dose curve; also: potency is read from the fitted curve at half-maximal effect; 0% is about no effect; nearly all actives have a fitted effect of over 55% in size
SARS PLpro yeast-2: Rescues yeast growth by inhibiting SARS-CoV PLpro; shares compounds with SARS PLpro yeast-1; yeast expressing SARS-CoV PLpro, growth phenotype rescue; calls only; 1,000 compounds, 19% hits; call rule not given here
Starred values were filed as active, the others as inactive; i = inactive; u = inconclusive; x = no result shown; + = active, no number; [ ] = dose if it differs, or a comment. Unless noted, calls follow the shape of the dose curve; as a rule, active = well fitted curve in the direction sought with a large enough effect; inconclusive = small, poorly fitted or top-dose-only effect, or another doubt; inactive = no such curve, though single readings can be large; an effect the other way counts as inactive or inconclusive.

SMILES	Pf growth 48h	AMA1 RON2 block	Pf growth 96h	SARS PLpro yeast-1	SARS PLpro yeast-2
CCCCN1C(=O)C(O)(CC(=O)c2ccco2)c2cc(Br)ccc21 (stereo unspecified)	-16%	2%	-28%	1%	x
CCN1C(=NCc2ccccc2)N[C@@H](c2ccccc2)[C@H](C(=O)OC)[C@H]1C	u	0%	u	u	i
CCCS(=O)(=O)N1CCC(C(=O)NCCCN2CCCC2=O)CC1	1%	-6%	19%	-10%	x
Cc1cc([N+](=O)[O-])nn1CC(=O)N1CCCc2ccccc21	14%	-10%	u	16µM*	i
Cc1cc(C)nc(N2CCCC(C(=O)NCCc3ccc(F)cc3)C2)n1 (stereo unspecified)	9%	-27%	u	u	+
Cc1ccc(Nc2nc(NCCCN3CCOCC3)nc(N)c2[N+](=O)[O-])cc1	-7%	-5%	4%	u	i
Cc1ccc(NC(=O)Cn2cccc2)c(Br)c1	1%	3%	x	2.5µM*	i
O=C(OCC(=O)N1CCN(c2ccccc2)CC1)c1cccc(Cl)c1	8%	-23%	u	u	i
C/C(=N\NC(=S)NC1CCCCC1)c1ccccc1	4.1µM*	3%[11.6 µM]	u	7.9µM*	+
Cc1cc(C)nc(NS(=O)(=O)c2ccc(NC(=S)NC(=O)CC(C)C)cc2)n1	-3%	-14%	15%	u	i
CN1/C(=C\C(=S)NC(=O)c2ccccc2Cl)C(C)(C)c2ccccc21	u	-15%[11.6 µM]	u	u	+
CC(=O)c1ccc(NC(=S)N2CCCC2)cc1	42%	1%	u	2%	x
Cc1c(C(=O)NC(=S)Nc2ccccc2N2CCCC2)cccc1[N+](=O)[O-]	15µM*	7%[2.32 µM]	u	7.1µM*	+
Cc1cccc(N(C(=O)Cn2nnc3ccccc32)C(C(=O)NC(C)(C)C)c2ccsc2)c1C (stereo unspecified)	u	-6%	u	u	x
C=C1C(=O)C23C(O)C1CCC2C12CCCC(C)(COC(C)=O)C1C(O)C3(O)OC2 (stereo unspecified)	x	2%	x	x	x
Fc1ccccc1Cc1noc(CN2CCCC(CN3CCOCC3)C2)n1 (stereo unspecified)	-1%	1%	u	1%	x
CC(C)(CNC(=O)c1sc2cc(F)ccc2c1Cl)N1CCOCC1	-14%	5%	u	u	i
CC(C)(C)OC(=O)C[C@H]1C/C=C\C[C@@H](CC(=O)N[C@@H](CO)Cc2ccccc2)C(=O)NC[C@H](c2ccccc2)OC1=O	x	18%	x	3.5µM*	i
COc1ccc(/C=C(\C#N)C(=O)OCC(=O)NCc2ccc(Cl)cc2)cc1	u	x	u	u	i
O=C(Cc1ccc(S(=O)(=O)N2CCOCC2)s1)NCC(=O)Nc1ccccc1Br	6%	-4%	-1%	4%	x
Cc1ccc([N+](=O)[O-])cc1S(=O)(=O)Nc1cccc(-c2ccc(N3CCCC3)nn2)c1	41%	-24%	27%	11µM*	i
O=C(OC1CCOC1=O)c1ccccc1C(=O)c1ccc(Cl)c([N+](=O)[O-])c1 (stereo unspecified)	u	13%	-41%	-3%	x
Cc1cc(C)cc(N=Cc2c(O)c3ccccc3oc2=O)c1	-13%	6%	u	-2%	x
Cc1nc(Cl)cc(CS(=O)(=O)c2ccc(Cl)cc2)n1	0%	16%	18%	-1%	x
COc1ccc(-c2c(C)oc3c(CN4CCCCC4C)c(O)ccc3c2=O)cc1 (stereo unspecified)	u	-5%	u	6%	x
CCC1=C(OC(=O)N(CC)CC)N2C(=O)OC(=NCC(=O)OC)[C@]2(C)[C@H]2C1=CC[C@H]1C(=O)N(CC(=O)OC)C(=O)[C@H]12	31%	10%	64%	3%	x
CCC(OC(=O)c1cccs1)C(=O)NCc1ccco1 (stereo unspecified)	-5%	-14%	x	u	x
O=c1[nH][nH]c(-c2ccccc2O)c1C(C[N+](=O)[O-])c1ccccc1 (stereo unspecified)	-9%	20%[2.32 µM]	-4%	2%	x
N/C(COc1ccc(C(=O)O)cc1)=N\O	32%	-4%	14%	5%	x
O=C(N/N=C/c1ccc(-n2ccnc2)cc1)c1cccs1	44%	-2%	47%	u	i

Bioassay records: PubChem, National Center for Advancing Translational Sciences (NCATS)
